# KB-V1 cytotox: KB-V1 MDR subline cytotoxicity | Potency, µM (top dose mostly 46.1 µM), usual class: cytotoxic | actives 3.4% (n = 400,000) | KB-V1 MDR cells viability, CellTiter-Glo, 72 h; also: nearly all actives have a fitted effect of over 60% in size
#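 qHTS viability screen in drug-selected KB-V1 MDR cells: 72 h compound treatment at 37 degrees C, ATP luminescence end point.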
# KB-3-1 tox: KB-3-1 parental cell cytotoxicity | KB-3-1 viability, CellTiter-Glo ATP luminescence, 72 h | Potency, µM (doses to about 46.1 µM), actives largely listed as cytotoxic | actives 1.4% (n = 400,000); also: nearly all actives have a fitted effect of over 60% in size
#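 Here the drug-naive KB-3-1 line serves as comparator for MDR sub-line selectivity; cells received compound titrations, 72 h at 37 °C, then CellTiter-Glo readout.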
# DT40 TDP1 CPT: DT40-hTDP1 cell growth loss with CPT; Potency, µM (series often up to 46.2 µM), without a hit: at the top dose activity change, negative = growth inhibition, usual class: inhibitors; chicken DT40 Tdp1-/-;hTDP1 cells + 20 nM CPT, ATP luminescence, 48 h; AID 686979; actives 12% (n = 420,000); also: nearly all actives have a fitted effect of over 55% in size
#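 Chicken DT40 Tdp1-/- cells stably complemented with human TDP1 were seeded at 400 cells/well in medium containing 20 nM camptothecin, exposed to pin-transferred compounds, and grown at 37 °C for at least 48 hr. Viability was read as ATP luminescence.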
# HT1080 IDH1KD tx: HT-1080 IDH1 knockdown cell toxicity (counter line); HT-1080 IDH1 knockdown viability, ATP luminescence, 48 h; Potency, µM (highest dose often 46.1 µM), inactives show at the top dose activity, negative = toxicity, actives largely listed as cytotoxic; AID 686971; actives 2% (n = 360,000);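 also: 0% = DMSO wells and -100% = cell-free medium wells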
#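 Using the IDH1-knockdown HT-1080 line run in the same batch and compound series as the NT line, viability after 48 h at 37 °C was determined by CellTiter-Glo luminescence and expressed as % activity.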
# HT1080NT lethal: kills 2HG-producing HT-1080-NT fibrosarcoma cells; actives 1.6% (n = 360,000); Potency, µM (series often up to 46.1 µM), without a hit: at the highest dose activity, negative = less viability, actives largely listed as cytotoxic; HT-1080-NT fibrosarcoma viability, CellTiter-Glo ATP luminescence, 48 h; AID 686970;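 also: NT is the 2HG producing partner of a matched IDH1 knockdown line; 0% = DMSO-treated cells and -100% = media-only wells without cells; nearly all actives have a fitted effect of over 55% in size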
#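 A 48-hour cytotoxicity screen used HT-1080-NT cells plated 2 hours before compound delivery. ATP-based CellTiter-Glo luminescence measured viability, normalized to DMSO and no-cell controls.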
# TDP1 cell noCPT: qHTS for Inhibitors of human tyrosyl-DNA phosphodiesterase 1 (TDP1): qHTS in cells in absence of CPT. actives 15% (n = 420,000). Potency, µM (highest dose often 46.2 µM), without a hit: top-dose activity change, negative = growth inhibition, actives largely listed as inhibitors. AID 686978, 2013. DT40 Tdp1-/- hTDP1 cells, no CPT, ATP luminescence, 48 h; also: nearly all actives have a fitted effect of over 55% in size
#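 Readout: luminescence from CellTiter-Glo after 30 min in the dark at RT. Cells: DT40 Tdp1-/- with stable hTDP1, 400/well. Exposure: compounds alone, ≥48 hr, 37 °C.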
# Active calls of the source: *; i = inactive; ? = inconclusive; nt = no result given; [ ] = remark or other dose. Most compounds without a hit are left out; they make up all but 19% or so of the library. Calls follow the shape of the dose curve; as a rule, active = well fitted curve in the direction sought with a large enough effect; inconclusive = small, poorly fitted or top-dose-only effect, or another doubt; inactive = no such curve, though single readings can be large; an effect the other way counts as inactive or inconclusive. Unless noted, % is scaled to controls: 0 for no effect and ±100 for the full control effect; potency is read from the fitted curve at half-maximal effect.
SMILES,KB-V1 cytotox,KB-3-1 tox,DT40 TDP1 CPT,HT1080 IDH1KD tx,HT1080NT lethal,TDP1 cell noCPT
COc1ccc(C(=O)NC2CCCc3ccccc32)cc1 (stereo not drawn),i,i,-17%,?,-2%,?
O=C(NCCN1C(=O)S/C(=C\c2ccc(Cl)c(Cl)c2)C1=O)c1ccc2c(c1)C(=O)N(Cc1ccncc1)C2=O,i,i,13µM*,-17%,?,12µM*
CN(C)CCCNc1cc(-c2ccccc2)nc2cc(-c3cccc(F)c3)nn12,?,?,?,?,?,7.3µM*
COc1ccc(C2NC(=O)NC(C)=C2C(=O)OC2CCC(C)CC2)cc1 (stereo not drawn),i,i,?,-1%,-4%,18µM*
COc1cn(CC(=O)Nc2ccc(C)cc2)c(CN2CCCCC2)cc1=O,nt,nt,10%,nt,nt,-14%
COC(=O)c1scc(-c2ccc(C)cc2)c1S(=O)(=O)Nc1ccc(F)cc1F,i,i,-14%,nt,nt,-20%
CC(C)(C)OC(=O)C[C@@H]1C/C=C\C[C@H](CC(=O)N(CCO)Cc2ccccc2)C(=O)N[C@@H](Cc2ccccc2)COC1=O,i,i,?,11%,0%,?
Cc1onc(-c2ccccc2)c1C(=O)NCCN1Cc2ccccc2OC(c2ccsc2)C1 (stereo not drawn),nt,nt,-1%[9.04 µM],nt,nt,15µM*
COC(=O)c1cnc(Oc2ccc(NC(=O)NC(=O)c3c(F)cccc3F)cc2)cc1C(F)(F)F,i,i,-6%,1%,6%,?
COc1ccc(CN2CCOc3ccc(CN4CCC(Oc5cccnc5)CC4)cc3C2)cc1,nt,nt,21µM*,nt,nt,-29%
COC(=O)c1c(-c2cccnc2)csc1NC(=O)c1cc(C)on1,i,i,?,-4%,2%,16µM*
CNC(=O)C1(C)CCN1C(=O)Cc1ccc(C(C)C)cc1 (stereo not drawn),i,i,-1%,22%,?,-18%
Cc1ccc(N(C)S(=O)(=O)c2ccc3[nH]c4c(c3c2)CCCC4)cc1,18µM*,i,?,nt,nt,?
COc1ccccc1-c1nnc2n1N=C(c1ccc(O)c(O)c1)CS2,?,?,6.5µM*,?,0.21µM*,6.5µM*
Cc1cccc(-c2nc3c4ccccc4n(Cc4cccc(Cl)c4)c(=O)n3n2)c1,nt,nt,21µM*,nt,nt,10µM*
O=C(NCC1CCCO1)c1ccc(NC(=O)c2cccc(Cl)c2)cc1 (stereo not drawn),?,i,-5%,-1%,0%,-28%
CC(=O)c1ccc2c(c1)N(C)c1ccccc1S2,23µM*,?,-20%,-10%,0%,?
COc1ccc(CNS(=O)(=O)c2cc(-c3cc(C)no3)ccc2OC)cc1OC,i,?,-7%,11%,10%,7%
COc1ccc(C(=O)c2c(N)sc3c2CCN(C(=O)OC(C)(C)C)C3)cc1,?,i,15µM*,-8%,-2%,-62%
CN(C)S(=O)(=O)c1cccc(C(=O)Nc2n[nH]c(C(F)(F)F)n2)c1,i,i,22%,9%,0%,-1%
CCCCN1CC(c2nc3ccccc3n2CCCCOc2ccc(C)c(C)c2)CC1=O (stereo not drawn),i,i,10µM*,nt,nt,7.3µM*
CC(=O)C1=C(O)C(=CC=Cc2ccccc2)OC1=O,i,i,?,-20%,-9%,16µM*
Cc1cc(C)cc(-n2c(SCC(=O)Nc3ccccc3F)nc3c(oc4ccccc43)c2=O)c1,i,i,16µM*,nt,nt,7.3µM*

# Compound activity deposited in PubChem by National Center for Advancing Translational Sciences (NCATS).
